Out of some 280,000 compounds screened, about 2,600 (0.93%) were called active. Not shown: some 8% with an inconclusive outcome. Calls follow the shape of the dose curve; as a rule, active = well fitted curve in the direction sought with a large enough effect; inconclusive = small, poorly fitted or top-dose-only effect; inactive = flat fitted curve, though single readings scatter. Shown is part of a subset that was picked to be rich in actives. Where a call stands in place of a potency, no number is given.
Potency is read from the fitted curve at half-maximal effect; tags tell the direction and shape of the fitted curve or compound fluorescence and quenching.

A short description of this test: Counterscreen qHTS for Inhibitors of Tau Fibril Formation, Fluorescence Polarization. Also: nearly all actives have a fitted effect of over 55% in size. To be noted: tau K18 P301L Alexa594 fluorescence, heparin fibrillization; series mostly up to 57.7 µM. An outline of the steps: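 Human tau K18 P301L (15 uM unlabeled, 0.24 uM Alexa 594-labeled) in 100 mM sodium acetate pH 7 with 20 uM heparin, 6 hr at 37 C. ThT 30 uM added, 1 hr ambient; Alexa 594 FP and total fluorescence read at 555/632 nm.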
With `COc1cc(/C=N/NC(=O)CCc2n[nH]c(=O)[nH]c2=O)ccc1O`, the Potency entry is “inactive”. For the compound `CSc1ccc(CCNC(=O)c2cc(C)nc3c2c(C)nn3-c2cccc(F)c2)cc1`, the Potency entry is “inactive”. The result for `Cc1cc2c(cc3c(SCc4cccc(Cl)c4)nnc(C)n32)o1` reads “inactive”; that for `CCC(=O)Nc1cccc(C(=O)OCc2cc(=O)n3nc(CC)sc3n2)c1`, “inactive”. The result for `CCCN1CN=C(NS(=O)(=O)c2ccc(NC(C)=O)cc2)NC1` reads “inactive”; that for `CC(=O)COc1ccc2c(-c3ccccc3)cc(=O)oc2c1`, “inactive”. The result for `Cn1c(CCN2CCCCCC2)nc2cc(NC(=O)Nc3ccccc3)ccc21` reads 15.8 µM [quencher] (active); that for `COc1cc(OC)c2c(-c3cccc(-c4cccc(N)c4)c3)cc(=O)oc2c1`, 11.2 µM [quencher] (active); that for `O=C(Cc1ccc(Cl)cc1)NCC(c1cccs1)S(=O)(=O)c1ccc(Cl)cc1` (stereo not given), “inactive”. With `O=C(O)c1ccc2c(c1)N(Cc1ccc(F)cc1)C(=O)c1ccccc1S2=O` (stereo not given), the Potency result was “inactive”. The result for `Cc1cccc(NC(=O)c2ccc(F)c(S(=O)(=O)N(C)C3CCCCC3)c2)c1` reads “inactive”; that for `O=C(Nc1c2c(nc3ccccc13)CCCC2)c1ccccc1Br`, “inactive”. For `Cc1ccc(-n2ncc(C(=O)N(C)Cc3ccccc3)c2-n2cccc2)cc1`, the Potency result was “inactive”. The result for `CCOc1ccc(NC(=O)c2ncoc2-c2ccco2)cc1` reads “inactive”; that for `CCCN1CCN(CCCNC(=O)c2ccc3nc(Cc4ccccc4)oc3c2)CC1`, “inactive”; that for `CCOc1cccc(CNC(=O)c2ccc(N3CCCC3)c(NC(=O)Nc3ccccc3CC)c2)c1`, “inactive”. Consider `CC(=O)Nc1ccc(Nc2c3ccccc3nc3ccccc23)cc1`, for which the Potency entry is “inactive”.

`COc1ccc(OC)c(CNC(=O)CN2C(=O)CCn3nc(-c4cn(C)c5ccccc45)cc32)c1`: the Potency result is “inactive”. Regarding `COc1ccc(OC)c(-c2nc(C(N)=O)c3c(n2)n(-c2ccc4c(c2)OCO4)c(=O)n3C)c1`, the Potency entry is “inactive”. In the case of `C=C(C)COc1ccc(-c2n[nH]c(C)c2-c2ccccc2OC)c(O)c1`, the Potency is 17.8 µM [quencher] (active).

`O=C(Nc1ccc2nccnc2c1)c1ccco1`: the Potency result is “inactive”.

Turning to `COc1ccc(CNC(=O)c2cc3cccc(OC)c3oc2=O)cc1`, the Potency entry was “inactive”. The result for `c1ccc2sc(NN=C3CCCC3)nc2c1` reads “inactive”; that for `COc1ccccc1Cc1nc2ccccc2nc1SCC(=O)N1CCCc2ccccc21`, “inactive”.

Consider `CCN(CC)c1ccc2oc(=O)c(C)nc2c1`, for which the Potency was 12.6 µM [quencher] (active). As for `CC(C)S(=O)(=O)c1oc(-c2ccc(F)cc2)nc1S(=O)(=O)c1ccc(F)cc1`, the Potency result was “inactive”. Turning to `COc1ccccc1-c1n[nH]c2c1[C@H](C)CC[C@H]2C(C)C`, the Potency entry is “inactive”. The result for `COc1ccccc1-c1c(C)nn2c(C)c(C(C)=O)cnc12` reads “inactive”; that for `COc1ccc2[nH]c3c(c2c1)CCN(C(=O)CCC1CCCC1)C3c1ccc(F)cc1` (stereo not given), “inactive”. The result for `COc1ccc(Br)cc1C1CC(=O)Nc2c1c(C)nn2-c1nc(C)cc(C)n1` (stereo not given) reads “inactive”; that for `O=C1CN(C(=O)Nc2ccccc2C(F)(F)F)C(c2ccccc2)c2c(sc3c2CCCC3)N1` (stereo not given), “inactive”; that for `COc1ccc(-c2cn3nc(N4CCC(C(=O)Nc5cccc(C)c5C)CC4)sc3n2)cc1`, “inactive”.

Regarding `Cc1cc(C)cc(NC(c2nnc(-c3cccc(F)c3)o2)c2ccc(F)cc2Cl)c1` (stereo not given), the Potency entry was “inactive”.

As for `Cc1cc(NS(=O)(=O)c2ccc3oc(=O)c4ncn(C)c4c3c2)ccc1Br`, the Potency entry is “inactive”.

For `Cc1ccc(S(=O)(=O)Nc2nc3ccccc3s2)cc1[N+](=O)[O-]`, the Potency entry is “inactive”. Consider `COC(=O)CCc1sc(Nc2ccc(Br)cc2)nc1-c1ccc(OC)cc1`, for which the Potency was 8.91 µM [quencher] (active). Consider `CN(C)CCCn1c(-c2ccc(Cl)cc2)csc1=Nc1ccccc1`, for which the Potency result is “inactive”. With `O=C1CCN(C(=S)NCCc2ccccc2)CC1`, the Potency result was “inactive”. `O=C(N/N=C/c1c(Cl)[nH]c2ccccc12)c1sc2ccccc2c1Cl`: the Potency was 10 µM [quencher] (active). The result for `Cc1ccc(C2c3[nH]c4ccccc4c3CCN2C(=O)c2cccc(C)c2)cc1` (stereo not given) reads “inactive”; that for `COc1ccc(Cl)cc1N(C)C(=O)c1cc2c(=O)oc3ccc(C)cc3c2s1`, “inactive”; that for `Cc1cccc(C2CC(=O)Oc3c2c(=O)n(C)c2ccccc32)c1` (stereo not given), “inactive”. Regarding `CC(Nc1oc(-c2ccccc2)nc1-c1ccccc1)c1ccccc1` (stereo not given), the Potency entry is “inactive”. The result for `COc1ccc(CCNS(=O)(=O)c2cc(-c3cc(C)no3)ccc2C)cc1OC` reads “inactive”; that for `O=C(NCCc1ccccc1)c1cnc2sc(N3CCCC3)nn2c1=O`, “inactive”. For `Cc1ccc(Oc2cc(NC(=O)CCCn3nc(C)c([N+](=O)[O-])c3C)cc([N+](=O)[O-])c2)cc1`, the Potency was 4.47 µM [quencher] (active). The result for `CC(C)(C)c1ccc(C(=O)NCC(c2ccc(Cl)cc2)N2CCOCC2)cc1` (stereo not given) reads “inactive”; that for `CCOc1ccc(N(CC)C(=O)c2noc3c2COc2ccc(C)cc2-3)cc1`, “inactive”. In the case of `COc1ccc(/C=N/NC(=O)c2ccc(Cl)cc2)cc1COC(C)=O`, the Potency entry is “inactive”. Consider `CC(C)c1ccc(S(=O)(=O)Nc2ccc(O)c(Sc3nc4ccccc4s3)c2)cc1`, for which the Potency is 14.1 µM [quencher] (active). The result for `CCOC(=O)C1CCCN(C(=O)c2ccc(-n3ccc4ccccc43)s2)C1` (stereo not given) reads “inactive”. The result for `Cc1cccc(NC(=O)c2cccc(C(F)(F)F)c2)c1` reads “inactive”; that for `CCOc1ccc(OCC)c(NC(=O)c2c(C)nn(-c3ccccc3)c2-n2cccc2)c1`, “inactive”.

Turning to `CCOc1ccc(-c2n[nH]c(C)c2-c2ccccn2)c(O)c1`, the Potency entry is “inactive”. The result for `CCN1CCN(c2nc(Nc3cc(OC)ccc3OC)nc(Nc3cc(OC)ccc3OC)n2)CC1` reads 28.2 µM [quencher] (active). The result for `COc1ccc2c(C)c(CCC(=O)NCc3ccc(OC)c(OC)c3)c(=O)oc2c1` reads “inactive”; that for `CCc1cnc2c(c1SCC(=O)c1ccccc1)c(=O)n(C)c(=O)n2C`, “inactive”; that for `CCNc1nc(NCC)nc(N/N=C/c2ccc(O)c(OC)c2)n1`, “inactive”. For the compound `COc1ccc(/C=N\NC(=O)c2sc(N)nc2C)cc1OC`, the Potency entry is “inactive”. Take `CC(C)=CCc1c(O)c(CC=C(C)C)c2occ(-c3ccc(O)cc3)c(=O)c2c1O`: the Potency was 15.8 µM [quencher] (active). The result for `COc1ccc(/C=N/Nc2nc3ccccc3o2)cc1OC` reads “inactive”. The result for `S=C(NCCc1ccccc1)N1CCCCC1` reads “inactive”; that for `COc1ccc(-c2csc(Nc3ccc(O)cc3)n2)cc1`, 11.2 µM [quencher] (active); that for `CNC(=O)c1ccc2nc(NC(C)=O)sc2c1`, “inactive”. The result for `CCCC(=O)Nc1nc2ccc(NC(=O)c3c(F)c(F)c(OC)c(F)c3F)cc2s1` reads “inactive”.

For the origin of these results see PubChem BioAssay AID1463 (National Center for Advancing Translational Sciences (NCATS), 2008).
